The entries come from a sample that favours hits as a whole.
APEX1 inh – blocks human APE1 abasic DNA cleavage; P27695; recombinant APE1, TAMRA/BHQ-2 abasic DNA cleavage fluorescence; Potency, µM (series often up to 65.8 µM), hits mostly inhibitors; 350,000 tested, 0.35% active; AID 2517; note: nearly all actives have a fitted effect of over 55% in size
Target sequence (P27695 whole entry, looked up): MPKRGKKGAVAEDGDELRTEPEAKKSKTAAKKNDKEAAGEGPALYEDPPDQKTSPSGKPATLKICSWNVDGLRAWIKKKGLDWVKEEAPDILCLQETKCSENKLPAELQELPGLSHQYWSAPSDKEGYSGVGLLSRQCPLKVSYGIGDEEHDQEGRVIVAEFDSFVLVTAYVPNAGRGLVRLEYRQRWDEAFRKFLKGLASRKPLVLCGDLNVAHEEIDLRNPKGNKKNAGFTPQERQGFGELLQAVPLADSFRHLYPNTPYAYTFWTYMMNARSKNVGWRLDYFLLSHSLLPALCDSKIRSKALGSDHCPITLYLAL
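Step 1: APE1 (0.75 nM) with compound, 15 min RT. Step 2: add 50 nM fluorophore/quencher THF duplex. Step 3: three fluorescence reads 60 s apart (525/598 nm); read 3 minus read 1 = reaction progress.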
RECQ1 inh – inhibitors of human RECQ1 DNA helicase; RECQ1 DNA unwinding, red fluorescence kinetic read; Potency, µM (top dose mostly 57.3 µM), actives largely listed as inhibitors; 240,000 tested, 0.54% active; AID 2549; note: nearly all actives have a fitted effect of over 30% in size
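RECQ1T1 50 nM; forked duplex (20 bp + 30-nt ss tails) 200 nM, ATP 2 mM final; pH 8.0, 2 mM MgCl2, 2.5 ug/ml poly(dI-dC); 15 min compound preincubation; discontinuous kinetic read over 2 h at RT.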
TDP1 inh – inhibitors of human tyrosyl-DNA phosphodiesterase TDP1. AID 485290. recombinant TDP1, AlphaScreen DNA substrate cleavage. Q9NUW8. 350,000 tested, 0.28% active. Potency, µM (series often up to 130 µM), most hits filed as inhibitors; note: nearly all actives have a fitted effect of over 40% in size
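Recombinant human Tdp1 (E. coli-expressed, 1 nM final) preincubated with compounds 15 min at room temperature, then 5'-biotin/3'-phosphotyrosine-FITC DNA substrate (15 nM final) added for 5 min. AlphaScreen beads (10 ug/ml final) added 10 min; cleavage lowers signal.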
L3MBTL1 inh – inhibitors of human L3MBTL1; Potency, µM (highest dose often 57.1 µM), actives largely listed as inhibitors; 230,000 tested, 0.66% active; AID 485360; Q9Y468; AlphaScreen L3MBTL1–H3K9me1 peptide binding; note: nearly all actives have a fitted effect of over 60% in size
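L3MBTL1 50 nM + b-AHA-H3(1-15)K9me1 75 nM, 30 min RT; compound added, 30 min RT; streptavidin donor/Ni-chelate acceptor beads 10 ug/mL each final, 30 min RT dark; AlphaScreen read.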
KDM4E inh – inhibitors of human JMJD2E histone demethylase | B2RXH2 | JMJD2E catalytic domain, FDH-coupled NADH fluorescence (FDH is formaldehyde dehydrogenase) | Potency, µM (doses to about 57.1 µM), hits mostly inhibitors | 230,000 tested, 1.6% active; active = well fitted inhibition curve with a large enough effect, not every such curve was filed as active; inconclusive = small, poorly fitted or top-dose-only effect, or another doubt; inactive = no such curve, though single readings can be large or run the other way; note: nearly all actives have a fitted effect of over 50% in size
Target sequence (B2RXH2 1-337 limits assumed): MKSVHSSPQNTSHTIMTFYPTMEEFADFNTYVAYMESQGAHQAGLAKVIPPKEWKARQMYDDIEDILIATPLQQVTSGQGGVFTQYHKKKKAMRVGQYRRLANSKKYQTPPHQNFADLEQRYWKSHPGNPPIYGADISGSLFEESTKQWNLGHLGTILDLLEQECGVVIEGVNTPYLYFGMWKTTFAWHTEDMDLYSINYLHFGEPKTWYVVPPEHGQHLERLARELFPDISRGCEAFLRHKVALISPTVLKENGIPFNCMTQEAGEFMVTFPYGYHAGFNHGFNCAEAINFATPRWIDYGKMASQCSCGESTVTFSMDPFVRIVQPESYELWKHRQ
BLM inh – Bloom syndrome helicase (human) inhibition | AID 2528 | recombinant BLM DNA unwinding, fluorescence dequenching | Potency, µM (titrated, usually from 56.1 µM), hits mostly inhibitors | 350,000 tested, 0.2% active; note: nearly all actives have a fitted effect of over 35% in size
A number is an active result; – = inactive; ? = inconclusive; · = no result given; ! = not active in a repeat; [ ] = another dose, or the depositor's remark. Unless noted, calls come from the whole dose curve; as a rule, active = well fitted curve in the direction sought with a large enough effect; inconclusive = small, poorly fitted or top-dose-only effect, or another doubt; inactive = no such curve, though single readings can be large; an effect the other way counts as inactive or inconclusive.

SMILES	APEX1 inh	RECQ1 inh	TDP1 inh	L3MBTL1 inh	KDM4E inh	BLM inh
COc1cccc(C2c3c(ncn(-c4ccccc4SC)c3=N)Oc3ccc4ccccc4c32)c1 (centres undefined)	·	·	–	·	·	·
O=C1Nc2ccccc2C1=Nc1cccc([N+](=O)[O-])c1	–	·	·	·	·	–
CCOC(=O)/C(C#N)=C/c1cc2ccccc2nc1Cl	–	–	–	–	–	–
COc1ccc(CNc2nc(-c3ccc(N(C)C)cc3)nc3ccccc23)c(OC)c1	–	–	·	·	·	28µM
Cc1noc(C)c1-c1nccc(NCc2ccccc2)n1	–	–	·	·	·	–
O=C(CCc1ccc(S(=O)(=O)N2CCOCC2)cc1)N/N=C/c1ccc(O)c(O)c1O	?	–	–	14µM	10µM	–
O=C1COc2ccc(C(=O)COC(=O)/C=C/c3ccc(Br)o3)cc2N1	?	·	·	3.5µM	·	·
O=c1c(-c2ccccc2)coc2cc(O)cc(O)c12	?	–	–	·	–	22µM
COc1ccc(OC)c(-c2csc(NC(=O)CN3C(=O)C4CCCCC4C3=O)n2)c1 (centres undefined)	–	·	–	–	·	·
COc1ccc(C2Nc3ccc4ccccc4c3-c3c2c(=O)oc2ccccc32)cc1 (centres undefined)	–	–	–	·	3.2µM	–
CC1(OC(=O)CCc2ccccc2)C(=O)C=C2C=C(c3ccc(C#N)cc3)N(C3CCCC3)C=C2C1=O (centres undefined)	?	–[11.5 µM]	–[21 µM]	·	20µM	–[12.4 µM]
Brc1ccc2c(c1)OCCOCCOc1cc(Br)ccc1OCCOCCOCCO2	–	–	–	–	–	16µM
CCC(=O)NC(c1ccc(C)cc1)c1cc([N+](=O)[O-])c2cccnc2c1O (centres undefined)	–	–	–	22µM	?	–
COc1ccc2cc(C#N)c(=O)oc2c1	?	–	–	·	·	–
Cc1ccc(S(=O)(=O)NCC(=O)N/N=C/c2ccccc2O)cc1	–	–	–	–	25.1µM	–
CCN(CC)c1ccc(/C=N/NC(=O)c2ccco2)c(O)c1	?	–	–	–	14µM	–
COC(=O)CN1C(=O)S/C(=C/c2ccc(N3CCCCC3)o2)C1=O	–	–	–	–	?	–
C/C(=N\OCc1nc2ccccc2c(=O)n1/N=C/c1cc(C)cc([N+](=O)[O-])c1O)c1ccccc1	–	?	?	?	14µM	–
Oc1cc(-n2cccn2)c(O)cc1-n1cccn1	–	–	–	–	16µM	–
COc1ccc(NC(=S)Nc2ccc3nsnc3c2)cc1	–	–	–	–	–	4µM
C/C=C/OC(=O)NC(c1cccc(C)c1)[C@@]1(C(=O)OCC)CCCC1=O (some centres undefined)	?	–[11.5 µM]	–[21 µM]	·	·	–[12.4 µM]
Cc1ccc(N=c2ssnc2Cl)cc1	–	–	–	–	11µM	–
Cc1ccncc1C(=O)O	–	–	–	·	·	–
CCCN1C(=O)S/C(=C\c2ccc(N3CCOCC3)o2)C1=O	–	–	?	·	?	–
O=[N+]([O-])c1ccc(N/N=C/c2cccc(O)c2O)c(S(=O)(=O)N2CCOCC2)c1	–	–	–	–	14µM	–
SMILES	APEX1 inh	RECQ1 inh	TDP1 inh	L3MBTL1 inh	KDM4E inh	BLM inh
Oc1ccccc1/C=N/Nc1nc2ccccc2o1	–	?	–	–	28µM	–
CCC(c1nnnn1Cc1ccco1)N(Cc1ccccc1OC)Cc1cc2cc(C)ccc2[nH]c1=O (centres undefined)	–	–	–	–	–	–
CC(C)(C)n1ncc2c(=O)n(Cc3ccccc3SC(F)(F)F)cnc21	–	·	·	·	·	·
Cc1cccc(NC(=O)N2CCC(CN3CCCCCC3)CC2)c1C	·	·	–	·	·	–
Nc1ccn([C@@H]2O[C@H](CO)[C@@H](O)[C@@H]2O)c(=O)n1	–	–	–	–	0.89µM!	–
CCOc1ccc(NC2=C(Cl)C(=O)N(Cc3ccccc3)C2=O)cc1	–	–	–	–	–	–
CCOc1ccc2nc(N=NC3=C(O)CC(C)(C)CC3=O)sc2c1	–	–	–	·	22µM	–
c1ccc(N2N=C(c3cccs3)CC2c2ccco2)cc1 (centres undefined)	–	?	·	–	?	–
O=C1c2ccccc2C(=O)N1c1ccc2ccccc2n1	·	·	–	·	·	·
CC(=O)C1=C(S(=O)(=O)c2ccc(C)cc2)CS(=O)(=O)C1	–	–	–	–	14µM	–
Oc1ccc(/C=C/c2ccccc2)c2cccnc12	·	·	–	·	·	·
O=C(CN1CCN(C(=O)c2ccco2)CC1)Nc1ccccc1	–[12.4 µM]	·	–	·	·	–
O=C1N=C(N2CCCC2C(=O)O)S/C1=C\c1ccco1 (centres undefined)	?	–	·	·	22µM	–
Cc1ccc(/C=C/C(=O)OCC(=O)c2ccc3c(c2)NC(=O)CO3)o1	–	·	–	–	·	·
O=C(N/N=C/c1c[nH]c2ccccc12)c1cc(-c2ccc(-c3ccccc3)cc2)n[nH]1	–	–	–	–	?	–
CC12CCC(C(=O)NCc3ccccc3)(OC1=O)C2(C)C (centres undefined)	–	–	–	?	–	–
CC1(OC(=O)CCc2ccccc2)C(=O)C=C2C=C(c3ccsc3)OC=C2C1=O (centres undefined)	–	?	–	·	–	–
CCCCC1=CC2=C(c3ccco3)C(=O)C(C)(OC(=O)c3ccc(OC)cc3)C(=O)C2=CN1CCc1ccccn1 (centres undefined)	–[12.4 µM]	–[11.5 µM]	–[12.3 µM]	·	8.9µM!	–[12.4 µM]
C=CCOc1ccc(Br)cc1/C=C1/SC(=Nc2ccc(C(=O)O)cc2)NC1=O	–	–	79µM	·	–	–
CCOC(=O)c1sc(N2N=C(C)/C(=C\c3ccc(OCC(=O)OC)cc3)C2=O)nc1C	–	–	–	–	22µM	–
Cc1cc(C(=O)NNC(=S)Nc2ccccc2)nn1C	–	–	–	–	8.9µM	–
COc1cc(C(=O)O[C@@H]2CC3CC[C@]2(C)C3(C)C)ccc1O	–	–	–	·	·	–
C=CCn1c(COc2ccccc2)nnc1SCC(=O)N/N=C/c1ccc(C)cc1	–	–	–	–	–	–
CCN(CC)S(=O)(=O)c1ccc(N2CCOCC2)c(NC(=O)c2cc(-c3ccccn3)nc3ccccc23)c1	–	–	–	–	13µM	–
Cc1nc(SCC(=O)Nc2cc(C(N)=O)cc(C(N)=O)c2)c2c(C)c(C)sc2n1	–	–	10µM	·	?	–
N#C/C(=C\c1ccc(O)c(O)c1)C(=O)NCCCCc1ccccc1	?	10µM	–	·	4.5µM	?
C=CCn1c(NC(=O)c2ccccc2Cl)c(C#N)c2nc3ccccc3nc21	–	?	–	?	?	1µM
O=C1CCc2cc(S(=O)(=O)NCc3ccccc3)ccc2N1	·	·	–	·	·	·
NC(=O)c1cc[n+](CC(=O)c2ccc(NC(=O)c3ccccc3)cc2)cc1	–	–	–	–	13µM	–
CC1CCc2c(sc(NC(=O)/C=C/c3cccs3)c2C(=O)O)C1 (centres undefined)	12µM	·	–	·	·	–

Bioassay records as filed in PubChem BioAssay.
